# Data from the OligoGym collection.
# Target: PIP5KL1
# Assay: pooled miR-30 sensor sort-seq; sequence = guide strand
# Details: shRNA
# Also: reference of the scale not given here.
row,Sequence,sensor-assay potency score (higher = more potent)
1,TTTGATGTCATACCTCTCGGAG,-0.872
2,TACCTCTCGGAGATGCGGCCGG,-0.502
3,TGTCTTCCACAGGTGCTCCAGC,-0.631
4,TAATCCAGCACGTTGAGCTCCC,-0.232
5,TTTGGGCTCTCGACTCTTCCGG,-0.891
6,TATCAGGAGGCTGTAATCCAGC,-1.11
7,TAGCGCAGTGTCTTCCACAGGT,0.0204
8,TTGCGGAGCCCGTAGACTGTGG,-1.6
9,TTGGGCTCTCGACTCTTCCGGG,-0.549
10,TTGATGTCATACCTCTCGGAGA,-1.04
11,TTGAGCTCCCGGAGGAAGGTGG,-0.608
12,TATCCAGTTCCATCTGGCGGAG,-1.65

# Target: PITPNM3
# Assay: as above
# Details: shRNA
row,Sequence,sensor-assay potency score (higher = more potent)
1,TTCTCCTTGATGCTCGTCCAGT,-0.95
2,TTACGAAGCCACTTCTCCCGGG,-0.085
3,TTTGCTGAGACGCTTGCTGCTG,-0.757
4,TTTGATGAAGCACTCCTGCATG,-0.502
5,TATGTGATGCGACCACTGCTGT,-0.671
6,TTCAGCAGCAATCACATCATTG,-1.64
7,TTGCTGAGACGCTTGCTGCTGG,-0.433
8,TAGACAGAGATGTCCTTCGTGG,-0.052
